The list is not random: actives were taken first. Their share in the collection is about 19%.
CHX counter: Cycloheximide Counterscreen for Small Molecule Inhibitors of Shiga Toxin. actives 12% (n = 300,000). AID 2314, 2010. max response, %. cell reporter, cycloheximide protein synthesis inhibition counterscreen; in the data active = max response mostly above about 13%, no sharp cut-off; inactive = mostly below about 14%; note: read at 38.3 µM for the half of the compounds with a filed dose; 0% is about no effect
Lassa entry inh: qHTS for Inhibitors of binding or entry into cells for Lassa Virus; Lassa virus pseudotype entry inhibition, cell reporter; Potency, µM (highest dose often 37.9 µM), inactives show at the top dose activity change, negative = inhibition, usual class: inhibitors; actives 1.2% (n = 300,000); AID 540256, 2011; calls by dose curve; tested in HEK293 cells; note: potency is the fitted concentration of half-maximal effect; % is set by controls: 0 for no effect and ±100 for the full control effect; nearly all actives have a fitted effect of over 50% in size
Pf growth 96h: Primary qHTS for delayed death inhibitors of the malarial parasite plastid, 96 hour incubation; P. falciparum luciferase reporter growth, 96 h; Potency, µM (top dose mostly 28.7 µM), for the others: at the highest dose activity change, negative = inhibition, hits mostly inhibitors; actives 6.9% (n = 320,000); AID 504834, 2011; note: potency is the fitted concentration of half-maximal effect; % is set by controls: 0 for no effect and ±100 for the full control effect
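Readout is luminescence from an integrated firefly luciferase in P. falciparum. Red cells, 2% hematocrit and 0.05% parasitemia final, were cultured with compound through two parasite generations (96 hours) at 37 C, 5% CO2.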
Pf growth 48h: Primary qHTS for delayed death inhibitors of the malarial parasite plastid, 48 hour incubation | Potency, µM (highest dose often 28.7 µM), for the others: at the top dose activity change, negative = inhibition, most hits filed as inhibitors | actives 5.9% (n = 310,000) | P. falciparum luciferase growth in erythrocytes, 48 h; note: potency is the fitted concentration of half-maximal effect; % is set by controls: 0 for no effect and ±100 for the full control effect
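Here the parasites carry a stable luciferase gene and grow inside erythrocytes in Albumax-based RPMI medium with compound for one erythrocytic cycle. Activity is scored as loss of luminescent signal.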
MARV entry inh: qHTS for inhibitors of binding or entry into cells for Marburg Virus. Potency, µM (doses to about 37.8 µM), inactives show top-dose activity change, negative = inhibition, actives largely listed as inhibitors. actives 1.8% (n = 300,000). Marburg virus pseudotyped entry inhibition, cell reporter. AID 540276, 2011; calls by dose curve; tested in HEK293 cells; note: potency is the fitted concentration of half-maximal effect; % is set by controls: 0 for no effect and ±100 for the full control effect
Shiga inhibitor: A qHTS for Small Molecule Inhibitors of Shiga Toxin; inhibition, % at 38.7 µM; Vero cells, Shiga toxin protein synthesis inhibition reporter; actives 9.2% (n = 290,000); in the data active = inhibition mostly above about 28%, no sharp cut-off; inactive = mostly below about 43%; note: 0% is about no effect
The depositor's hits bear a star; ? = inconclusive; . = no result shown; [ ] = dose if it differs, or a comment. Unless noted, calls come from the whole dose curve; as a rule, active = well fitted inhibition curve with a large enough effect; inconclusive = small, poorly fitted or top-dose-only effect, or another doubt; inactive = no such curve, though single readings can be large or run the other way.

SMILES | CHX counter | Lassa entry inh | Pf growth 96h | Pf growth 48h | MARV entry inh | Shiga inhibitor
O=C(CN1C(=O)C2CC=CCC2C1=O)OCc1cc(=O)n2cc(Br)ccc2n1 (stereo not given) | -2 | 0%[46.1 µM] | 22% | 17% | 13%[46.1 µM] | 6
Cc1cc(C(=O)COC(=O)c2ccc(Br)o2)c(C)n1Cc1ccco1 | 52* | . | 48% | 72% | . | 97*
CC(C)C1CC(CCN)(Cc2ccccc2)CCO1 (stereo not given) | -2 | 0%[46.1 µM] | -9% | ? | 15µM* | -14
CCCCN1CCNC[C@H]1Cc1ccc(O)cc1 | . | . | 4% | 1% | . | .
Cc1nn(-c2ccccc2)c(Cl)c1C(=O)OC(C)C(=O)Nc1ccc2c(c1)OCO2 (stereo not given) | -4 | -7% | 16% | -24% | -1% | -9
COc1ccccc1N1CCN(CC(=O)Nc2nc(C)c(C(=O)N(C)C)s2)CC1 | -3 | . | 15µM* | -27% | . | 2
CC(C)c1nnc(SCC(=O)Nc2ccc3c(c2)OCO3)n1C | -2 | 3% | 16% | -8% | 2%[46.1 µM] | 15
CCc1cc2c3c(c1)/C(=C1/SC(N)=NC1=O)C(=O)N3C(C)(C)C=C2C | 5 | ? | ? | ? | 1% | 5
CC(C)COC(=O)c1ccc2[nH]c(O)c(C=Nc3ccc(S(N)(=O)=O)cc3)c2c1 | . | 1µM* | . | . | . | .
O=C(Nc1cnn(Cc2ccc(Cl)cc2Cl)c1)c1cc(-c2cccs2)on1 | -1 | ? | ? | ? | ? | -8
O=C(CSc1nnc(SCc2cccc3ccccc23)s1)c1ccc2c(c1)OCO2 | 14* | 15% | ? | 4% | 5% | -7
COc1ccccc1OCc1cc(-c2ccccc2)no1 | 68* | -3%[46.1 µM] | 384% | 369% | ? | 89*
CCOc1ccc(NC(=O)CCN2CCN(S(=O)(=O)c3ccc(Cl)cc3)CC2)cc1 | -3 | -16% | ? | . | 4% | -6
COc1ccccc1OCC(=O)NCCSCc1cccc(Cl)c1 | -4 | -1% | 12µM* | 11% | -1% | -11
N#Cc1ccc(CSc2nnc(-c3cccc(S(=O)(=O)N4CCCCC4)c3)o2)cc1 | 7 | ? | ? | 13µM* | ? | -7
N[C@@H](Cc1ccccc1)C(=O)N1CCC(C(=O)N[C@@H](Cc2c[nH]c3ccccc23)C(=O)O)CC1 | -3 | 12%[46.1 µM] | 45% | 7% | 7%[46.1 µM] | 3
Cc1cc(Br)ccc1OCC(=O)NNC(=O)c1cnccn1 | 1 | ? | 12µM* | ? | -22% | 12
CN1CCN(c2ccc(S(=O)(=O)N3CCCCC3)cc2NC(=O)c2cccc([N+](=O)[O-])c2)CC1 | -2 | . | 0% | -23% | . | -9
O=S1(=O)CCC(NC(=S)Nc2ccc3ccccc3c2)C1 (stereo not given) | 27* | 2%[46.1 µM] | 27% | 43% | 2%[46.1 µM] | 43*
CCN(CC)c1ccc(NC(=O)COC(=O)/C=C/c2nc3ccccc3s2)cc1 | 14* | 11% | 16% | 19% | ? | 66
CC(=O)NCCC(=O)Nc1nc(-c2ccc3ccccc3c2)cs1 | 29* | 12% | 3% | 28% | 28%[46.1 µM] | 52*
COc1ccc(CC(=O)n2[nH]c(=O)c3ccccc3c2=O)cc1OC | -2 | 3% | -4% | -2% | 21%[46.1 µM] | 14
O=C(Nc1ccc(Br)cc1C(=O)O)c1ccc2c(c1)C(=O)N(Cc1ccccc1)C2=O | 34* | -6% | ? | -19% | 0% | 36*
Clc1ccc(Cl)c(OCCCCN2CCNCC2)c1 | 1 | ? | -21% | ? | 11µM* | -7
O=C(NC1CCN(Cc2ccccc2)C1)c1cccc(S(=O)(=O)N2CCOCC2)c1 (stereo not given) | . | 1% | -13% | ? | -20% | .
SMILES | CHX counter | Lassa entry inh | Pf growth 96h | Pf growth 48h | MARV entry inh | Shiga inhibitor
Nc1nonc1-n1nnc(C(=O)N/N=C/c2ccncc2)c1CSc1ccc(Cl)cc1 | 5 | . | 41% | 0% | . | -3
COC(=O)c1sccc1NC(=O)c1ccccc1 | 7 | 0%[46.1 µM] | 0% | ? | ? | -19
CCOC1CC(C)(C)NC(=S)N1 (stereo not given) | -4 | 0% | ? | 6% | ? | -10
CSc1nc2n(n1)C(c1cccs1)C1=C(CCCC1=O)N2 (stereo not given) | 1 | 2% | 63% | 2% | -14%[46.1 µM] | 21
c1ccc(CC2CCN(C(c3cccs3)c3nnnn3C3CCCC3)CC2)cc1 (stereo not given) | 0 | ? | . | 1.9µM* | ? | -12
CC(=O)NC(C(=O)c1ccccc1)N1CCCCC1 (stereo not given) | 9 | ? | ? | ? | -3%[46.1 µM] | .
CCn1cc(C2=NOC(C(=O)O)C2)c(C)n1 (stereo not given) | -2 | -12%[14.3 µM] | 5.9µM* | 12% | -20% | 13
O=C(O)c1csc(N/N=C/c2ccc(Br)cc2)n1 | 16 | 15%[46.1 µM] | ? | 31% | 10%[46.1 µM] | 13
Cc1ccc2[nH]c3c(=O)n(CC(=O)N4CCN(c5cccc(C(F)(F)F)c5)CC4)ncc3c2c1 | . | 29%[46.1 µM] | . | . | . | .
CCOC(=O)c1c(-c2cccs2)csc1NC(=O)CCCC(=O)O | -2 | 0% | -6% | 11% | 2% | -9
COc1ccc(CCNC(=O)C2(C)CCC(=O)N2Cc2ccc(C)cc2)cc1OC (stereo not given) | -2 | 0%[46.1 µM] | ? | -9% | 2%[46.1 µM] | 6
Cc1cc(C(=O)Nc2nncs2)oc1C | 1 | . | 2.6µM* | 42% | . | .
CN(c1ccc(C(=O)Nc2nccs2)cc1)S(=O)(=O)c1ccccc1 | 38* | -28% | 9% | ? | ? | 57*
Cc1ccc(/C=N/Nc2nc(C)cc(C)n2)cc1 | 14* | ? | 12% | 9% | -2%[46.1 µM] | 57*
COc1cc(C(=O)NCCOc2ccccc2)cc(OC)c1OC | 1 | 14% | ? | 1% | -2% | 9
CSc1nc2nc3c(cn2n1)C(=O)CC(c1ccccc1)C3 (stereo not given) | -2 | 8%[14.3 µM] | . | 15% | 10% | -13
COc1ccc2ncn(-c3cc(OC(C)c4ccccc4Cl)c(C(N)=O)s3)c2c1 (stereo not given) | . | 0.1µM* | . | . | . | .
O=C(/C=C/c1c(Cl)cccc1Cl)Nc1ccncc1 | 13* | ? | ? | . | ? | 36
O=C(COc1ccc(-c2ccccc2)cc1)N1CCN(C(=O)c2cccs2)CC1 | 15* | -21% | 10% | 4% | -9%[46.1 µM] | 40*
COc1cc(Cl)c(NS(=O)(=O)c2ccc(-c3ccc(=O)[nH]n3)o2)c(OC)c1 | -8 | 18%[46.1 µM] | 56% | 18% | 17%[46.1 µM] | -11
Cc1ccc(C(=O)N2CCCC(CCC(=O)NCc3ccccc3F)C2)cn1 (stereo not given) | 21* | 14% | 3% | 22% | 16% | 27
Cc1cc(NS(=O)(=O)c2ccc(Nc3nc(-c4ccc(O)cc4)cs3)cc2)no1 | -1 | -11% | 0% | 14% | -26% | -7
CCOC(=O)c1c(C)oc2nc(C)nc(NCc3ccc(F)cc3)c12 | . | 15%[46.1 µM] | . | . | . | .
